# In ChEMBL document CHEMBL4888484, “Replenishing the malaria drug discovery pipeline: Screening and hit evaluation of the MMV Hit Generation Library 1 (HGL1) against asexual blood stage Plasmodium falciparum ,using a nano luciferase reporter read-out” (2022):
# Among all 4,800 compounds or so, about 410 (8.5%) showed an effect of 50% or more. Only a selection was taken, and strong results are over-represented in it overall.
# Tested on: Plasmodium falciparum
# Assay: Confirmatory screen in NF54 pLDH assay, in single point, at 2uM, 72h
# Assay type: functional, Erythrocyte
# Details: timepoint 72 hour
row,Structure (SMILES),% Inhibition [%]
1,Cc1cc(NC(=O)Cn2c(=O)n(CCc3ccccc3)c(=O)c3ccccc32)no1,13
2,CC1C(Cc2ccccc2)CCN1C(=O)c1cnc(C(F)(F)F)nc1 (stereo unspecified),14
3,Cc1cc(NC(=O)c2ccc(COc3ccc4ccccc4c3)o2)nn1C,13
4,Cc1sc2ncnc(N3CCCCC3)c2c1C(=O)NCc1cccc(Cl)c1,10
5,CN1CCN(Cc2cc3cc4c(cc3nc2-c2ccc(Cl)cc2)OCO4)CC1=O,51
6,O=C(c1cc(-c2ccncc2)on1)N1CCOC2(CCCCCC2)C1,8
7,Cc1c(C(=O)N2CC[C@H](CC(C)(C)C)C2(C)C)nnn1-c1cnn(C)c1,-9
8,COC[C@H]1[C@H](NC(=O)c2ncc(F)cc2F)[C@H]2CCO[C@H]21,-17
9,COc1ccc(C(=O)N(CCO)CCN2CCOCC2)c(OC2CCCC2)c1,11
10,O=C(NC1CCN(Cc2ccccc2)CC1)c1cn[nH]c1-c1ccccc1,6
11,c1ccc(Oc2ccc(CNCc3nnc4n3CCCCC4)o2)cc1,9
12,CCc1nn2c(c1-c1ccc(C)cc1)NC(=O)C[C@H]2C(=O)O,12
13,CCN(C(C)=O)c1nc(CN2C(=O)N[C@](C)(c3ccc(F)cc3Br)C2=O)cs1,9
14,COc1ccc(C2=NC3(CCN(Cc4ccccc4)CC3)N[C@H](c3cc(Cl)ccc3O)C2)cc1,9
15,CC[C@H]1CN2C=NC(N3CCN(C(=O)Nc4cc(F)cc(F)c4)CC3)=CC2=N1,46
16,Cc1nnc(CNC(=O)Nc2cccc3c4c(oc23)CCCC4)o1,72
17,Cc1ccc(CNc2ccc(S(C)(=O)=O)cc2)c(=O)n1C,-9
18,CCc1ncsc1C(=O)OCC1(C#N)CCOCC1,-2
19,CN(Cc1ccn(C)n1)C(=O)c1cc(S(=O)(=O)N(C)C)c(Cl)cc1Cl,8
20,Cc1cnn(CC(=O)N2CCC[C@@H]2CCc2ncc(C)n2CC2CC2)c1,-20
21,Cc1ccc(S(=O)(=O)N2CCC[C@H](C(=O)NCc3cccc(NC(=O)N4CCCC4)c3)C2)s1,8
22,Oc1cccc(CN2CCC3(CC2)C[C@H](c2ccccc2)CN(C2CC2)C3)c1,29
23,CCNC(=O)c1ccc(-c2nc(CS(=O)(=O)c3ccccc3)c(C)o2)cc1,-10
24,O=C(NS(=O)(=O)C1CCOCC1)c1csc(-c2ccco2)n1,-10
25,COC(=O)c1cc(NC(=O)N2CCO[C@H](C(=O)OC)C2)c(F)cc1F,6
26,C[C@@H]1CN(c2ccc(N)cn2)C[C@H](C)O1,-12

row,Structure (SMILES),% Inhibition [%]
1,COc1cccc(-c2noc3nc(C)cc(C(=O)NCCCn4ccc(C)n4)c23)c1,11
2,O=C(O[C@@H](c1ccccc1)N1C(=O)C(C(F)(F)F)(C(F)(F)F)c2ccccc21)C(C(F)(F)F)C(F)(F)F,12
3,O=C(NCc1ccncc1)c1ccco1,-2
4,Cc1cc2n(n1)C(C(F)(F)F)CCN2C(=O)C(C)N1C(=O)C2CCCCC2C1=O (stereo unspecified),4
5,CCc1c(C)nn(S(=O)(=O)c2ccc3ccccc3c2)c1O,-3
6,Oc1cc(CC[C@H]2CCCCN2)cc(-c2cnc3ccccc3n2)c1,80
7,CCc1ccc(-n2c(=O)[nH]c3nc(N4CCN(c5ccccc5F)CC4)ncc3c2=O)cc1,-25
8,COc1ccc2c(c1)CCN2S(=O)(=O)c1ccc2c(c1)OCCO2,-4
9,CCCN1C(=O)c2ccccc2N2C(=O)CC[C@@]12C(=O)Nc1ccccc1,97
10,COc1ccc(NC(=O)CC(C)(C)CC(=O)O)cc1,10
11,COc1ccc(NC(=O)C2=NN(CC(=O)Nc3cccc(OC)c3)C(=O)CC2)cc1,-4
12,O=C(C[C@H]1CCOC1)Nc1cc2ccc(Br)cn2n1,11
13,O=C(NCCc1cccs1)c1cnn2c(-c3ccc4c(c3)OCO4)ccnc12,-8
14,Cc1ccnc(-n2nccc2NC(=O)[C@H](C)Oc2ccccc2)c1,0
15,O=C(Nc1cccc(C(F)(F)F)c1)C(Oc1ccccc1)Oc1ccccc1,-19
16,COc1ccc(S(=O)(=O)N2CCN(S(=O)(=O)c3ccc(OC)cc3)C2)cc1,-2
17,CCn1cc(C(=O)Nc2n[nH]c3ccc(C(F)(F)F)cc23)cn1,-4
18,Cc1nn(CC2(O)CCCCC2)c(=O)c(C#N)c1C,-10
19,Oc1nc(-c2cccc(C(F)(F)F)c2)sc1-c1ccccc1,2
20,CN(C)Cc1ccc(NC(=O)c2cc(F)cc3c(=O)c4cc(F)ccc4[nH]c23)cc1,95
21,Cn1cc2c(n1)CCC[C@@H]2NC(=O)c1cccc(C(=O)NC2CC2)c1,0
22,C[C@@]1(C(=O)NCc2ccccc2)Cn2nc(-c3ccccc3)cc2C(=O)N1c1ccc2c(c1)OCCO2,36
23,CS(=O)(=O)N1CC[C@H](CC(=O)N2CCN(c3ccc(F)cc3)CC2)C1,-21
24,CC(C)O[C@@H]1CCN(C[C@H](O)c2ccc(C(F)(F)F)cc2)C1,42
25,O=C(O)Cc1cccc(NC(=O)C2C3Cc4ccccc4C32)c1 (stereo unspecified),2
